From article PMC10668032, “Altered binding affinity of SIX1-Q177R correlates with enhanced WNT5A and WNT pathway effector expression in Wilms tumor”
The full ranking holds about 33,000 sequences; the median of “e-score” is about -0.053, and the highest 2% start at about 0.38. For the sample, the highest values were picked, then their nearest neighbours and some sequences at random.

biological target: T1, SIX1 homeodomain (reference allele) (human, UniProt Q15475 108-198); assay: universal protein binding microarray; Universal all-10-mer PBM (8x60K, AMADID 030236), 300 nM GST-tagged protein, Alexa Fluor 488 anti-GST; buffer, salt, pH and temperature not stated (as in Berger); high values mean tight binding; conditions: protein: ivt; tags: N-terminal GST; dsDNA, one strand shown
T1 sequence: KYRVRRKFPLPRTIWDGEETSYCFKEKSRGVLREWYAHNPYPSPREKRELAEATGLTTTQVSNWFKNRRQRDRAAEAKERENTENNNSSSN
Summary of the method: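 Binding of GST-tagged homeodomains is given as 8-mer E-scores from the Universal PBM Analysis Suite. The proteins were produced by in vitro transcription/translation, quantified by anti-GST western blot against a recombinant GST standard curve, and applied in duplicate at 300 nM final concentration to universal 'all 10-mer' protein binding microarrays (8×60K format).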

Sequence	binding signal
CAGATCGA	0.277 ± 0.0349 E-score
ACACCTAC	0.191 ± 0.0849 E-score
ACTATACG	0.247 ± 0.0175 E-score
TATCGAAA	0.345 ± 0.0543 E-score
ATATCAGG	0.403 ± 0.0398 E-score
AATATCCC	0.378 ± 0.0135 E-score
GATCATAA	0.306 ± 0.00493 E-score
GGAGACAC	0.219 ± 0.0128 E-score
GGTGATGA	0.191 ± 0.0354 E-score
TATATTGA	0.258 ± 0.0428 E-score
TGGATCAA	0.3057 ± 0.00301 E-score
GAACACCC	0.205 ± 0.0407 E-score
ATACCCTC	0.441 ± 0.0106 E-score
AGGGGATG	0.201 ± 0.0454 E-score
GGATCTAA	0.285 ± 0.00708 E-score
AGATCCAT	0.254 ± 0.00332 E-score
GGTCTCAC	0.203 ± 0.0591 E-score
GATAGCAA	0.202 ± 0.0434 E-score
CTATCACC	0.35 ± 0.0258 E-score
ATATCGCG	0.422 ± 0.0273 E-score
GTGATCCA	0.377 ± 0.0369 E-score
GGCGATAC	0.4435 ± 0.00237 E-score
ATGATCTG	0.355 ± 0.0221 E-score
AGGGATAA	0.292 ± 0.0171 E-score
ATCACTTC	0.3 ± 0.0422 E-score

Sequence	binding signal
CCAACACC	0.291 ± 0.0364 E-score
ATCACCGC	0.191 ± 0.00595 E-score
CCAAGATC	0.22 ± 0.0354 E-score
AAGGATAA	0.167 ± 0.034 E-score
GCTGATCC	0.425 ± 0.0138 E-score
TACCAATA	0.204 ± 0.0104 E-score
CATATATG	0.23 ± 0.0477 E-score
ATGATCAT	0.246 ± 0.029 E-score
ATCGTCTC	0.304 ± 0.0389 E-score
ATATCTGG	0.298 ± 0.0486 E-score
AAGTATCC	0.388 ± 0.0363 E-score
GATAGGAC	0.22 ± 0.0517 E-score
GATTGAGA	0.151 ± 0.0232 E-score
GCATATTA	0.249 ± 0.0567 E-score
CACCCGGA	0.276 ± 0.0383 E-score
CCCCTTCC	0.164 ± 0.0967 E-score
CCATATAC	0.29 ± 0.00643 E-score
ACCCTGAT	0.3 ± 0.0183 E-score
AGGTGTCA	0.45238 ± 0.000134 E-score
ATTGTATC	0.367 ± 0.0214 E-score
CCGATATC	0.457 ± 0.0156 E-score
GATCTAGA	0.252 ± 0.0586 E-score
AGGATCAT	0.38 ± 0.0194 E-score
ATGTGATC	0.32 ± 0.0109 E-score
ATCCACTG	0.152 ± 0.0476 E-score

Sequence	binding signal
ATCACGAC	0.18 ± 0.0119 E-score
CGGTGAGA	0.253 ± 0.0378 E-score
ACGATCCG	0.425 ± 0.0168 E-score
CATCTCAG	0.227 ± 0.014 E-score
GATCACGA	0.273 ± 0.0518 E-score
AGTATACT	0.219 ± 0.0526 E-score
ATTCAATA	0.161 ± 0.0419 E-score
ACTGATCT	0.34 ± 0.0165 E-score
ATGTGGTA	0.151 ± 0.00476 E-score
GATACGGA	0.455 ± 0.00852 E-score
AAGAGATA	0.235 ± 0.141 E-score
ACCATATC	0.418 ± 0.00875 E-score
TCGTCTCA	0.22 ± 0.0818 E-score
ACTGGGAT	0.239 ± 0.0081 E-score
CCCTGATC	0.33 ± 0.0305 E-score
GAAGTATC	0.407 ± 0.0492 E-score
AACAGTAT	0.196 ± 0.107 E-score
AGCCGTAT	0.292 ± 0.018 E-score
GAAGATCA	0.196 ± 0.071 E-score
ACGCATCT	0.169 ± 0.0233 E-score
GAGCGATA	0.344 ± 0.042 E-score
ATCAATTA	0.229 ± 0.0261 E-score
ATATTCTC	0.269 ± 0.0439 E-score
ATTATGTG	0.171 ± 0.0412 E-score
GACACCTC	0.3967 ± 0.00186 E-score

Sequence	binding signal
ACACCTGT	0.277 ± 0.00124 E-score
ATATTAAC	0.156 ± 0.0934 E-score
CTTTGATC	0.213 ± 0.0316 E-score
CGATAATA	0.328 ± 0.0401 E-score
CTTGACAC	0.244 ± 0.0534 E-score
ACGCATAT	0.233 ± 0.00465 E-score
AGATCGGG	0.294 ± 0.0193 E-score
TCCATCAA	0.168 ± 0.0474 E-score
ATCAGATA	0.378 ± 0.0255 E-score
GCATCTCA	0.186 ± 0.00338 E-score
GACATATC	0.386 ± 0.0597 E-score
CCTATCCG	0.316 ± 0.0172 E-score
TATCCCAA	0.329 ± 0.0116 E-score
CGTCTCAA	0.286 ± 0.0622 E-score
CTTGATCC	0.361 ± 0.00995 E-score
GATCACCC	0.407 ± 0.0371 E-score
TATAGGGA	0.206 ± 0.00286 E-score
AAGTATAC	0.338 ± 0.0623 E-score
CTATCAGC	0.202 ± 0.00952 E-score
CCTCTAGA	0.158 ± 0.0403 E-score
AATGGTAT	0.381 ± 0.00619 E-score
CAGATAGC	0.171 ± 0.0462 E-score
ATCTGTCC	0.29 ± 0.0606 E-score
ATACAGGG	0.295 ± 0.0454 E-score
TACATCCA	0.156 ± 0.0562 E-score

Sequence	binding signal
ATTATCCA	0.176 ± 0.0268 E-score
CGATCACC	0.34 ± 0.0407 E-score
GTATCCAA	0.421 ± 0.0174 E-score
CGTATTCA	0.265 ± 0.0108 E-score
CCCACTGA	0.191 ± 0.0775 E-score
CCCGATCA	0.347 ± 0.0408 E-score
AGATAACG	0.191 ± 0.042 E-score
ACCCTTCT	0.224 ± 0.046 E-score
CATATCAG	0.436 ± 0.0183 E-score
ATATATTG	0.238 ± 0.0753 E-score
CCGTATCG	0.457 ± 0.0169 E-score
CTATAATA	0.259 ± 0.0899 E-score
AGACGGCA	0.197 ± 0.0126 E-score
GACGATAC	0.453 ± 0.00476 E-score
AGAGGATA	0.326 ± 0.0175 E-score
GGAGATCC	0.374 ± 0.0453 E-score
AATTGTAT	0.162 ± 0.0456 E-score
TAGTGATA	0.415 ± 0.0394 E-score
AGATATAT	0.337 ± 0.0754 E-score
ACTACCTA	0.157 ± 0.0187 E-score
GTGGACAC	0.182 ± 0.0385 E-score
ATACGGTC	0.256 ± 0.0328 E-score
GCGGTATA	0.3752 ± 0.00298 E-score
TCAGATAA	0.21 ± 0.0582 E-score
TGATCCAA	0.324 ± 0.0147 E-score

Sequence	binding signal
ACATATAT	0.252 ± 0.0998 E-score
ATAGGGTG	0.161 ± 0.00687 E-score
GAAGATAA	0.154 ± 0.0705 E-score
ACGTATCA	0.474 ± 0.0189 E-score
TATACCAA	0.347 ± 0.016 E-score
ACGATACC	0.4766 ± 0.000912 E-score
AGAGATCT	0.198 ± 0.0724 E-score
AATTGATA	0.344 ± 0.0859 E-score
AATGTGAT	0.178 ± 0.0316 E-score
ATCCCGAT	0.378 ± 0.0289 E-score
CGGGACAC	0.153 ± 0.0127 E-score
CGGATCTA	0.318 ± 0.04 E-score
TCACCTGA	0.165 ± 0.00229 E-score
CCTGATCA	0.306 ± 0.0156 E-score
GAATACGA	0.24 ± 0.0047 E-score
AACCCATA	0.263 ± 0.0634 E-score
TATCACAA	0.385 ± 0.049 E-score
GACCGATA	0.352 ± 0.0178 E-score
TACGCGCA	0.174 ± 0.0401 E-score
GATCAAAC	0.193 ± 0.0111 E-score
GATGGATA	0.3768 ± 0.0011 E-score
GAGATATC	0.442 ± 0.0368 E-score
CCAATCCG	0.224 ± 0.0167 E-score
GTATAAAC	0.185 ± 0.0191 E-score
ATGATATA	0.414 ± 0.0235 E-score

Sequence	binding signal
ATCCCTAC	0.307 ± 0.0295 E-score
CAATACGA	0.207 ± 0.026 E-score
ATACACCA	0.389 ± 0.0166 E-score
GCGTATAA	0.16 ± 0.104 E-score
AGCGGATG	0.154 ± 0.049 E-score
GAGACGCC	0.155 ± 0.0256 E-score
CGGATACA	0.446 ± 0.0132 E-score
ATCGTTGC	0.202 ± 0.04 E-score
ATCATGCC	0.244 ± 0.0171 E-score
GCCTATAA	0.161 ± 0.0675 E-score
GATCAGCC	0.293 ± 0.0341 E-score
ATCATAAT	0.229 ± 0.0622 E-score
AACACCCG	0.304 ± 0.00694 E-score
CACACCTC	0.267 ± 0.0486 E-score
ACCTATCG	0.236 ± 0.0191 E-score
TCCGCCGA	0.252 ± 0.00841 E-score
GGGAAACC	0.162 ± 0.106 E-score
AAAGGGAT	0.253 ± 0.0943 E-score
AGCCTATC	0.192 ± 0.0162 E-score
ATCTAATA	0.237 ± 0.0442 E-score
ATCACTGA	0.243 ± 0.0373 E-score
AATATCGG	0.312 ± 0.0183 E-score
